Test results as given in the OligoGym collection.

biological target: COPS8; assay: pooled miR-30 sensor sort-seq; sequence = guide strand; settings: shRNA
Note: reference of the scale not given here.

Sequence | sensor-assay potency score (higher = more potent)
TTGATGGTTGTATAGATCCCAG | -1.45
ATTCTTTGTCCTACTGACCAAA | -1.48
TTGTTGCATCTCTAAGTGCTTC | -1.16
TTTTTGAAACTAAAGGCGCTTT | -0.00727
TTGCAGATTTTATAGCAGGTGG | -0.905
TTTCTGGGCAGAACCATTCTTG | -0.632
TATGGAGCAAATATAAAGCTAG | -0.121
TAGAAGCTGACCATACACTGGG | 0.625
TTACATTTCTACGTTTGTCAGT | -0.228
TTTTCCAAAGATATCTTGCATT | -0.738
TATTTTATCACATAGTAAGGAA | -0.329
TTCTTTTCCAAAGATATCTTGC | -0.431

biological target: COQ3; assay: as above; settings: shRNA

Sequence | sensor-assay potency score (higher = more potent)
AAACAGGAAAAGATCGTCCTGT | 0.479
TATGGTTCTGTATTCATTGAAA | -1.12
TTAATCTGTAGAGTCCCACTGA | 0.477
TTAGCTTGGAGCTCTTCTGTTT | -0.684
TAACACTTGACAGCAGCACTGT | -0.0361
TAGGATTTGAACCATATGGTTC | -0.787
TACCTGAAACTCTTTATTCTGT | -0.297
TTAATGTTCTCATCCACAGGGT | 0.284
TAGTAATGAATAAAGAACCACC | -0.744
TTCTTCACATAAACCGCCGAGG | -1.27
TTGAAAACATCAGATATCCAAG | -0.816
TAGAGCATTCCTACCACTGTTT | -0.0231
